Records with an inconclusive call do not appear. Active and inactive are the calls of the source. Calls come from the whole dose curve.
Test: Confirmatory qHTS for VERO E6 Cytotoxicity Assay: Counterscreen for SARS-CoV-2 CPE Assay (AID 1508605); note: nearly all actives have a fitted effect of over 60% in size; for activity change, negative = cytotoxic: % is set by controls: 0 for no effect and ±100 for the full control effect
Details: cell viability luminescence; series mostly up to 20 µM; activity change, negative = cytotoxic: at the top concentration
With `CCC(C)CNCC(=O)N1CCC2SC=CC2C1COc1cccc(C)c1` (stereo unspecified) the “activity change, negative = cytotoxic” value was -18.4% (inactive). With `O=C1NC(=O)c2cc(Nc3ccc(F)cc3)c(Nc3ccc(F)cc3)cc21` the Potency was 11.2 µM (active). In the case of `O[C@H]1[C@H]2c3cc4c(cc3CN3CCC(=C[C@@H]1O)[C@H]23)OCO4`, the Potency is reported as 3.16 µM (active). In the case of `COc1cc(N(C)CCN(C)C)c(N)cc1Nc1nccc(-c2cn(C)c3ccccc23)n1`, the “activity change, negative = cytotoxic” value is reported as -7.12% (inactive). For `CC1=CC2OC3CC(O)[C@@](C)(C34CO4)[C@@]2(C)C(O)C1=O` (stereo partly specified), the Potency was 3.55 µM (active). In the case of `CC(C)(C)c1ccc(C(=O)Nc2cc(Cl)c(Br)cc2C(=O)O)cc1`, the Potency is reported as 10 µM (active).

Test: Confirmatory qHTS for activators (rescue) of SARS-CoV-2 Cytopathic Effect (CPE) (AID 1508606); note: nearly all actives have a fitted effect of over 70% in size; for CPE rescue (activation): 0% is about no effect
Details: Vero E6 SARS-CoV-2 CPE rescue, viability luminescence; series mostly up to 20 µM; CPE rescue (activation): at the top concentration
For `COc1ccc(NC(=O)c2ccc(-c3ccc(-c4nnc(C)o4)cc3C)cc2)cc1N1CCN(C)CC1`, the Potency was 6.31 µM (active). With `CCC(C)C(=O)OC1C(C)C2(O)C(C=C(CO)CC3(O)C(=O)C(C)=CC32)C2C(C)(C)C12OC(=O)C(C)C` (stereo unspecified) the “CPE rescue (activation)” value was 12.6% [at 10 µM] (inactive). For `COc1cc2nc(N3CCCCC3)nc(NC3CCN(C)CC3)c2cc1OC`, the Potency was 3.55 µM (active). With `COc1ccccc1N1CCN(CC[C@@](C)(C(=O)C2CCCCC2)c2ccccc2)CC1` the Potency was 10 µM (active). For `Cc1nnc(-c2ccc(-c3ccc(C(=O)Nc4ccc(O)c(N5CCN(C)CC5)c4)cc3)c(C)c2)o1`, the Potency was 8.91 µM (active). With `O=C(NCc1ccccc1)[C@H](Cc1ccccc1)NC(=O)[C@H]1O[C@@H]1C(=O)NCCc1ccc(O)cc1` the Potency was 0.141 µM (active). For `C/C1=C\CCC2=CC(OC2=O)C(C)(C)/C=C/C1=O` (stereo unspecified), the Potency was 10 µM (active). In the case of `Cc1ccc(NCCN(C)CCNc2ccnc3cc(Cl)ccc23)c2c(=O)c3ccccc3sc12`, the “CPE rescue (activation)” value is reported as -8.78% [at 10 µM] (inactive). With `CC/C(=C(/CC)c1ccc(O)c(CN(CC)CC)c1)c1ccc(O)c(CN(CC)CC)c1` the Potency was 8.91 µM (active). In the case of `C[C@H](NC(=O)[C@H](Cc1ccccc1)NC(=O)OCc1ccccc1)C(=O)CF`, the Potency is reported as 0.126 µM (active). For `COc1cc(NC(=O)Nc2cccc(CNC(=O)O[C@H]3CCOC3)c2)ccc1-c1cnco1`, the “CPE rescue (activation)” value was -1.53% (inactive). In the case of `C=CC(C)(C)c1[nH]c2ccccc2c1C1=C(O)C(=O)C(c2c[nH]c3c(CC=C(C)C)cccc23)=C(O)C1=O`, the “CPE rescue (activation)” value is reported as -10.8% (inactive). With `O=C1c2ccccc2-c2nc3nnnn3nc21` (tested in a mixture with another compound) the “CPE rescue (activation)” value was -16.1% (inactive). In the case of `C[C@@H]1O[C@@H](O[C@@H]2[C@@H](O)[C@H](O[C@@H]3[C@@H](O)[C@@H](O)[C@H](O[C@H]4[C@H](OC(=O)[C@]56CCC(C)(C)C[C@H]5C5=CCC7[C@@]8(C)C[C@H](O)[C@H](O[C@@H]9O[C@@H](C)[C@H](O)[C@@H](O)[C@H]9O)[C@@](C)(CO)C8CC[C@@]7(C)[C@]5(C)C[C@H]6O)O[C@H](C)[C@H](O)[C@@H]4O)O[C@H]3C)OC[C@H]2O)[C@H](O)[C@H](O)[C@H]1O` (stereo partly specified), the Potency is reported as 0.602 µM (active). In the case of `CC1=CC2OC3CC(O)[C@@](C)(C34CO4)[C@@]2(C)C(O)C1=O` (stereo partly specified), the “CPE rescue (activation)” value is reported as 18% [at 40 µM] (inactive).

— PubChem BioAssay (NCATS)
Potency is the fitted concentration of half-maximal effect.
